KB-V1 cytotox = kills drug-selected multidrug resistant KB-V1 cells | KB-V1 MDR cells viability, CellTiter-Glo, 72 h | Potency, µM (doses to about 46.1 µM), actives largely listed as cytotoxic | 400,000 tested, 3.4% active; note: % is set by controls: 0 for no effect and ±100 for the full control effect; nearly all actives have a fitted effect of over 60% in size
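In this primary screen, KB-V1 cells overexpressing P-gp are incubated with library compounds (lowest to highest concentration) for 72 h at 37 degrees C before a luminescent ATP viability read.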
SW480 rereplic = DNA re-replication induction in SW480 cells | SW480 DNA re-replication, Hoechst DNA content imaging, 48 h | Potency, µM (highest dose often 46.1 µM), for the others: top-dose re-replication activation, actives largely listed as activators | 340,000 tested, 1.8% active | AID 624297; note: % of control where 0% means no effect; nearly all actives have a fitted effect of over 55% in size
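Treated cells incubate 48 hr (37 C, 5% CO2), are stained 40 min with Hoechst, and nuclear fluorescence is enumerated; a rise in nuclei with high DNA signal marks re-replication.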
MCF10A rerep = DNA re-replication induction in MCF 10a cells | 350,000 tested, 2.9% active | AID 624296 | MCF 10A DNA re-replication, Hoechst nuclear intensity, 48 h | Potency, µM (titrated, usually from 46.1 µM), without a hit: at the highest dose activity, positive = re-replication, hits mostly activators; note: % of control where 0% means no effect; nearly all actives have a fitted effect of over 50% in size
PINK1 modulator = changes PINK1 expression; PINK1 immunofluorescence, high-content cytometry, 24 h; Potency, µM (series often up to 76.6 µM), without a hit: top-dose activation (PINK1 increase), actives largely listed as activators; 410,000 tested, 0.2% active; active = well fitted activation curve with a large enough effect; inconclusive = small, poorly fitted or top-dose-only effect; cell line not stated here; note: % of control where 0% means no effect; nearly all actives have a fitted effect of over 65% in size
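Fluorescence from anti-PINK1 antibody, together with nuclear and cell stains, was scanned on a laser-scanning cytometer. Before staining, stable-line cells were incubated 24 hours with compounds at 5 concentrations; primary antibody 12 h at 10 degrees C.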
KB-3-1 tox = kills parental KB-3-1 adenocarcinoma cells. KB-3-1 viability, CellTiter-Glo ATP luminescence, 72 h. Potency, µM (titrated, usually from 46.1 µM), hits mostly cytotoxic. 400,000 tested, 1.4% active. AID 1347075; note: % is set by controls: 0 for no effect and ±100 for the full control effect; nearly all actives have a fitted effect of over 60% in size
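Viability of parental KB-3-1 cells, measured by CellTiter-Glo luminescence, followed a 72 h incubation at 37 °C with pinned compounds in phenol-red-free DMEM containing 10% FBS.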
Starred values were filed as active, the others as inactive; i = inactive; ? = inconclusive; . = not tested or not shown; ! = not confirmed by another sample; [ ] = remark or other dose. Rows were chosen to be rich in hits. Some 6.7% of all compounds tested hit in one or more screens of this group. Unless noted, calls come from the whole dose curve; as a rule, active = well fitted curve in the direction sought with a large enough effect; inconclusive = small, poorly fitted or top-dose-only effect, or another doubt; inactive = no such curve, though single readings can be large; an effect the other way counts as inactive or inconclusive. Potency is the fitted concentration of half-maximal effect.

SMILES	KB-V1 cytotox	SW480 rereplic	MCF10A rerep	PINK1 modulator	KB-3-1 tox
Cc1nc(Nc2ccc(Cl)c(Cl)c2)sc1C(/C=C/c1ccc2c(c1)OCO2)=NNc1ccc([N+](=O)[O-])cc1[N+](=O)[O-]	i	-7%	-1%	0%	i
CC(C)=CCOc1ccc([C@@H]2COc3c(ccc4c3C=CC(C)(C)O4)C2)c(O)c1	?	-11%	21µM*	?	?
COc1ccc(/C=C/C(=O)c2oc3ccc(F)cc3c2C)cc1	i	-4%	9%	20%	i
COc1ccccc1-n1cc(-c2ccc(C)cc2)[nH]c1=S	23µM*	?	18µM*	9%	?
CN1CCN(S(=O)(=O)c2ccc(Cl)cc2)CC1	i	?	-1%	-2%	i
O=C(NCCCN1CCN(c2ccc(F)cc2)CC1)c1sc2ncccc2c1-n1cccc1	i	.	.	3%	i
COc1ccc(CCN2C(=O)c3cccc4c(C(=O)N5CCCCC5)ccc(c34)C2=O)cc1OC	2.9µM*	-1%	?	1%	i
COc1ccc(NC(=O)C(CC(C)C)NC(=O)C2CCCCC2)cc1 (configuration not stated)	i	.	.	0%	i
CC(C)(CNC(=O)c1cnn(-c2ncc3c(n2)-c2ccccc2CCC3)c1C1CC1)N1CCOCC1	.	.	.	0%	.
Nc1nc(N)c2[nH]cnc2n1	?	?	?	0%	?
O=C(CSCc1ccc(Cl)cc1)Nc1ccc(S(=O)(=O)N2CCCCCC2)cc1	?	-1%	15%	2%	i
O=C(NCc1ccc2c(c1)OCO2)C1CC(c2cccc(Br)c2)=NO1 (configuration not stated)	i	-11%	12µM*	0%	i
CCc1c(C)sc(NC(=O)c2cc(CC(C)C)on2)c1C#N	i	-10%	11%	0%	i
Cn1c(=O)nc2n(Cc3ccccc3)c3cccc(Cl)c3cc-2c1=O	21µM*	1%	2%	8%	i
CCOC(=O)C1=C(N)n2c(s/c(=C/c3ccco3)c2=O)=C(C(=O)OC)C1c1ccco1 (configuration not stated)	?	13µM*	6.5µM*	-1%	8.2µM*
OCCN1CCOCCOc2ccccc2OCCOCC1	i	-3%	1%	-1%	i
Cc1cc(OC(=O)c2cccc(F)c2)c([N+](=O)[O-])c(=O)[nH]1	i	-21%	1%	0%	i
COc1ccc(OC)c(NC(=O)CN2c3cccc4cccc(c34)S2(=O)=O)c1	5.2µM*	0%	7%	-1%	i
CC1(C)SC(=S)N(Cc2ccc3c(c2)OCO3)C1N(O)C(=O)NC1CCCCC1 (configuration not stated)	15µM*	6%	0%	9%	?
Cc1occc1C(=O)N1CCN(c2ccc(Cl)c(Cl)c2)CC1	23µM*	8%	-5%	0%[38.3 µM]	i
CC1CCCN(C(=O)C2CC(=O)N(c3ccc(Cl)cc3)C2)C1 (configuration not stated)	?	-10%	-1%	-2%	i
COc1ccc(C(=O)Nc2ccc(S(=O)(=O)N3CCc4ccccc43)cc2)cc1	2.6µM*	6%	?	2%	2.9µM*
CCOC1=C2[C@@H](CN(S(=O)(=O)c3ccc(C)cc3)[C@H]2c2ccccc2)[C@H]2C(=O)N(c3ccccc3)C(=O)[C@H]2C1	i	.	.	7%	i
O=C1N(Cc2cccc(C(F)(F)F)c2)c2ccccc2S(=O)(=O)N1c1cccc(Cl)c1	?	.	.	0%	i
COC(=O)c1c(NC(=O)/C=C/C(=O)O)sc(C)c1-c1ccc(C)c(C)c1	i	?	16µM*	-1%	?
SMILES	KB-V1 cytotox	SW480 rereplic	MCF10A rerep	PINK1 modulator	KB-3-1 tox
Cc1ccc(N(C)S(=O)(=O)c2cc(-c3cnc(C4CC4)o3)ccc2C)cc1	i	28%	23µM*	5%	?
CCc1ccc(NC(=O)COc2ccc(/C=C(/C#N)c3nc4ccccc4[nH]3)cc2OC)cc1	?	?	?	0%	1.5µM*
Cc1nn(Cc2cccc(F)c2)c(C)c1NC(=O)c1ccc(COc2ccccc2Cl)cc1	2.6µM*	27%	?	-4%[38.3 µM]	i
CCn1ncc(C2=NOC(C(=O)NCc3ccccc3)C2)c1C (configuration not stated)	?	3.7µM*	4.6µM*	13µM*	1.6µM*
Cc1ccc(C)c(CN2C(=O)c3ccccc3S(=O)c3ccc(C(=O)N4CCN(c5ccccn5)CC4)cc32)c1 (configuration not stated)	?	20%	?	0%	10µM*
CCn1ccc(C(=O)NC2CCCC2)n1	i	2%	2%	1%	i
Cn1c(=O)n(C)c2cc(NS(=O)(=O)c3ccc(Cl)cc3)c(NCc3ccccc3)cc21	i	.	.	9%	?
O=c1oc2ccccc2c(Nc2cccc(O)c2)c1[N+](=O)[O-]	i	-4%	18µM*	-1%	i
O=C(Cn1nnc(-c2ccc(CN3CCOCC3)cc2)n1)Nc1nc(-c2ccccc2)cs1	18µM*	7%	9%	8%[38.3 µM]	i
Cc1ccccc1NC(=O)c1cc(C(=O)c2cc(Cl)ccc2O)cn(-c2ccccc2C)c1=O	9.2µM*	.	23%	16µM*	i
CC(=O)N1CCCc2cc(S(=O)(=O)N3CCCC(C)C3)ccc21 (configuration not stated)	i	-16%	-4%	1%	i
Cc1cc(C)c2[nH]c(=O)c(CN(Cc3nnnn3C3CCCC3)C3CCCCC3)cc2c1	i	-5%	-1%	7%[38.3 µM]	i
CC1=NN(C(=O)c2ccc(Cn3cc(Br)c([N+](=O)[O-])n3)o2)C(O)(C(F)(F)F)C1 (configuration not stated)	i	10µM*	-2%	-1%	i
Cc1ccc(COc2cccc3c2CCN(Cc2ccc(F)cc2)C3=O)cc1	5.8µM*	16%	23%	15%	?
CN(C)c1ccc(C(=O)N2CCCC(CCC(=O)N3CCN(c4ccccn4)CC3)C2)cc1 (configuration not stated)	.	-1%	8%	-2%	.
C=CCC[C@@H](Cc1ccc(F)cc1)C(=O)OC[C@@H](Cc1c[nH]c2ccccc12)NC(=O)[C@H](CC=C)CC(=O)N[C@H](CO)Cc1ccccc1	i	-3%	16µM*	6%	?
COc1ccccc1C(=O)n1nc(-c2ccccc2)nc1NCc1ccc(Cl)cc1	15µM*	.	.	-1%	?
N#CCC(=O)Nc1ncc(Cc2ccccc2Cl)s1	i	?	15µM*	1%	i
CCCNC(=O)c1ccc(COc2ccc(C(C)(C)C)cc2)o1	i	9%	?	2%	i
CCOC(=O)c1c(N2C(=O)Nc3cc(Cl)c(Cl)cc3N2O)sc2c1CCCCC2	i	0%	2.3µM*	0%	i
O=C(c1cccc(Cl)c1)c1nn(-c2ccccc2)c(=O)cc1C(F)(F)F	23µM*	-5%	-6%	0%	?
COc1ccc(/C=C2\Sc3ccc(C(=O)NCC4CCCO4)cc3N(C)C2=O)cc1 (configuration not stated)	i	23µM*	23µM*	-1%	i
CC(C)C[C@@H](CO)N(Cc1ccccc1)S(=O)(=O)N(Cc1ccccc1)[C@@H](CO)CC(C)C	?	0%	?	-1%	23µM*!
CCc1nc(C)cn1S(=O)(=O)c1ccc2c(c1)OCCO2	i	-6%	-4%	-1%	i

Screening data deposited in PubChem by National Center for Advancing Translational Sciences (NCATS).
